This note sets out measurements from PubChem BioAssay (NCI).

This is part of a sample that, as a whole, favours compounds with a hit. Of some 83,000 tested, about 20% had one in any assay.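 Values shown are percent growth following 48 h exposure of cells in 96-well plates to a single concentration of compound; below 10 was considered active.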 The source made the active and inactive calls.

The test system of this assay is IGROV1 ovarian. Put plainly: NCI-60 one-dose screen, 48 h (100 = growth as untreated, 0 = no growth, -100 = all killed). As to conditions: 10 µM unless noted. Here is the method:
Growth inhibition of the IGROV1 human tumor cell line is measured as a screen for anti-cancer activity. Cells are grown in 96 well plates and exposed to the test compound for 48 hours. Compounds are tested at a single concentration, which is 10^-5 M for most compounds. The reported endpoint is percent growth (GI% or GIPRCNT), where numbers from 0 - 100% represent growth inhibition, and numbers from -100% - 0 represent cell death. For example, a value of 40 represents 60% growth inhibition. A value of 0 means no net growth occurred over the course of the experiment. A value of -40 indicates 40% of cells at the beginning of the experiment died by the end of the experiment. A value of -100 means all cells are dead at the end of the experiment.
NCI-60 Human Tumor Cell Lines Screen was performed using the standard one-dose NCI protocol, which is described in more detail at https://dtp.cancer.gov/discovery_development/nci-60/default.htm.
Compounds with GIPRCNT values below 10 were considered active. Activity score was based on GIPRCNT using the following formula: […]
Score is 0 for GIPRCNT values of 100 or above, 50 for GIPRCNT values of 0, and 100 for GIPRCNT values of -100.
For `O=C(O)c1cc2cc(OCc3ccccc3)ccc2[nH]1`, the growth was 110% (inactive). As to `O=C(CSc1nc2c(n1Nc1ccccc1)-c1ccccc1SC2)Nc1nccs1`, the growth is 91.4% (inactive).

With `COc1ccccc1/C=C/C(=O)CCC(=O)O`, the growth was 110% (inactive). Take `CCN1C(=O)N(CC)C2C1NN=c1s/c(=C\c3ccco3)c(=O)n12` (stereo not given): the growth was 36.9% (inactive). Turning to `CCN(CC)CCCCCCCCNc1c2ccc(Cl)cc2nc2ccc(OC)cc12`, the growth is -9.45% (active). As to `CCC1=CC2CN(C1)Cc1c([nH]c3ccccc13)[C@@](C(=O)OC)(c1cc3c(cc1OC)N(C)[C@H]1[C@@](O)(C(=O)OC)[C@H](OC(C)=O)[C@]4(CC)C=CCN5CC[C@]31[C@@H]54)C2` (stereo not given in full), the growth is 35.7% (inactive). The figure for `CC1(C)CN(CCNc2nccc(-c3c(-c4cccc(O)c4)nc4sccn34)n2)S(=O)(=O)N1` is 38.5% (inactive); for `CCOC(=O)N1C2CCC(C2)N1C(=O)OCC` it is 108% (inactive). The figure for `CC(C)CCC(=O)[C@@H](C)[C@H]1[C@@H](OC2OCC(O)C(O)C2NS(C)(=O)=O)C[C@H]2[C@@H]3CC=C4C[C@@H](O)CC[C@]4(C)[C@H]3CC[C@]12C` (stereo not given in full) is 61.2% (inactive). In the case of `COc1ccc(/C=C/C(=O)CCC(=O)O)cc1OC`, the growth was 108% (inactive).

In the case of `Cc1cccc2nc3ccccc3c(Nc3ccc(NS(C)(=O)=O)cc3)c12`, the growth was 43.1% (inactive). The figure for `CC(C)(C)OC(=O)N1CCCN(CCNc2nccc(-c3c(-c4cccc(O)c4)nc4sccn34)n2)S1(=O)=O` is 79.5% (inactive). In the case of `O=C(N/N=C/c1ccccc1O)c1ccncc1`, the growth is 53.8% (inactive). Take `C=CCOC(=O)C1=C(C)NC2=C(C(=O)CCC2)C1c1ccc(F)cc1` (stereo not given): the growth was 99.2% (inactive). Turning to `CS(=O)(=O)c1ccc(C(=O)Nc2ccc(Cl)c(-c3ccccn3)c2)c(Cl)c1`, the growth is 25.2% (inactive). As for `COc1cc(C2CC(c3cccc(Nc4ccnc5cc(Cl)ccc45)c3)=NN2C=O)cc(OC)c1OC` (stereo not given), the growth was 40.6% (inactive). With `O=C(O)C(CCc1ccccc1)NCc1ccccc1` (stereo not given) the figure was 101% (inactive). With `CC(C)N(C(=S)SSC(=S)N(C(C)C)C(C)C)C(C)C` the figure was 92.2% (inactive); with `CC(C)CCSc1nc(-c2ccc(F)cc2)c(C#N)c(N2CCCCC2)n1`, 106% (inactive); with `c1coc(CNc2c3ccccc3nc3ccccc23)c1`, 61.8% (inactive). Consider `CC1CCN(CCCCCOc2ccc3oc4ccc(Cl)cc4c(=O)c3c2)CC1`, for which the growth is 70.4% (inactive). With `CCN(CC)CCNC(=O)n1cc(-c2ccncc2)c(-c2cc(Cl)cc(OC)c2)n1` the figure was 86% (inactive); with `O=C(Nc1ccc(-n2ccc3c(NC(=O)c4ccccc4)nccc32)cc1)c1ccc(N2CCOCC2)c(C(F)(F)F)c1`, 27.2% (inactive). The figure for `CCSCC1CC(O)(c2ccccc2)C(c2ccccc2)C(c2ccc(F)cc2)O1` (stereo not given) is 11.2% (inactive); for `C[N+](C)(C)CC(=O)N/N=C\c1ccco1` it is 104% (inactive); for `Fc1cc(-c2cnc3nonc3n2)c(Cl)cc1Cl` it is 77% (inactive). Regarding `CC(=O)CC(c1ccc([N+](=O)[O-])cc1)c1c(O)c2ccccc2oc1=O` (stereo not given), the growth was 107% (inactive). With `CS(=O)(=O)c1ccc(C(=O)N/N=C/c2ccccc2Cl)cc1` the figure was 107% (inactive); with `Nc1ncnc2c1N=C(c1ccc3c(c1)OCO3)CC(c1ccc(Cl)cc1)N2` (stereo not given), 13% (inactive). In the case of `COc1ccc(C(=O)O)cc1.[Ag]`, the growth is 110% (inactive).

On to `CCOC(=O)c1cnc(SCC)nc1SC#N`, for which the growth is 98.7% (inactive). Consider `COc1ccccc1CNCCCN1C(=O)c2ccc3c4c(ccc(c24)C1=O)C(=O)N(CCCCNCCCN)C3=O`, for which the growth is -25% (active). For `Cc1ccccc1Nc1n[nH]c(Cc2ccccc2)n1`, the growth is 107% (inactive).

With `COc1cc(NCCC2CCCCN2)c2ncccc2c1OC` (stereo not given), the growth was 4.24% (active). With `Cc1nn(-c2ccccc2)c2nc3c(nc12)C1=NCCN1C(c1ccc(Cl)cc1)N3` (stereo not given) the figure was 88.8% (inactive). On to `CCN(CC)c1ccc(/C=C2/NC(=O)NC2=O)cc1`, for which the growth is 46.7% (inactive). In the case of `COc1ccc(C(=O)OC2C(OC3C(O)COC(O[C@H]4C[C@H]5[C@@H]6CC=C7C[C@@H](O)CC[C@]7(C)[C@H]6CC[C@]5(C)[C@H]4[C@H](C)C(=O)CCC(C)C)C3OC(C)=O)OCC(O)C2O)cc1` (stereo not given in full), the growth was 28.3% (inactive). The figure for `NS(=O)(=O)c1ccc(CCn2c(SCC(=O)N/N=C/c3cccnc3)nc3ccccc3c2=O)cc1` is 104% (inactive); for `Oc1ccccc1-c1nnc(COc2ccc(Cl)cc2Cl)o1` it is 50.7% (inactive). In the case of `O=C(CCl)N1c2ccccc2Oc2ccc3ccccc3c21`, the growth is -70.2% (active).
